# According to paper PMC5892938, “SARNAclust: Semi-automatic detection of RNA protein binding motifs from immunoprecipitation data”:
# The full ranking holds about 11,000 sequences; the median of “log2 fold change” is about 0.00022, and the highest 2% start at about 0.34. Some of the results follow.
# Target: GST-SBP-SLBP (stem-loop binding protein) (Homo sapiens, UniProt Q14493 1-270)
# Assay: targeted RNA Bind-n-Seq; RBNS binding buffer: 25 mM Tris pH 7.5, 150 mM KCl, 3 mM MgCl2, 0.1% Tween, 0.5 mg/mL BSA, 1 mM DTT; 27 nM protein, 750 pM RNA pool; temperature not stated; high values mean tight binding
# Conditions: protein: recombinant; tags: N-terminal GST and SBP (pGEX6P1-SBP); structured_RNA
# Procedure, shortened: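 A designed RNA oligo pool, transcribed with T7, was present at 750 pM and incubated in RBNS binding buffer with 27 nM of GST-SBP-tagged protein that had been expressed in Rosetta(DE3) pLysS E. coli and purified with glutathione. After reverse transcription with a 10-nucleotide barcoded primer and PCR, the bound RNA was sequenced as 200-cycle paired-end reads on a MiSeq. Each sequence's binding signal is the DEseq binary-logarithm fold change in read counts, computed after joining reads with FLASH, aligning with HISAT2 and collapsing by barcode.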
row,Sequence,binding signal
1,GGUCACGUCUCAAUCAACUCUUACGAGGGGGGGAAAACCCCUUUACCCUCACACUCAACAGCUCGCAGUCAAG,0.321 ± 0.386 log2 fold change
2,GGUCACGUCUCAAUCAACUCAAACGAGGGGGGGAAAACCCCUUUACCCUCAUUCUCAACAGCUCGCAGUCAAG,0.326 ± 0.393 log2 fold change
3,GGUCACGUCUCAAUCAACUCUCACGAGGGGGGGAAAACCCCUUUACCCUCUUACUCAACAGCUCGCAGUCAAG,0.346 ± 0.439 log2 fold change
4,GGUCACGUCUCAAUCAACUCUUACGAGGGGGGGAAAACCCCUUUACCCUCUUCUUCAACAGCUCGCAGUCAAG,0.477 ± 0.42 log2 fold change
5,GGUCACGUCUCAAUCAACUCAAACGAGGGGGGGAAAACCCCUUUACCCUCAACUUCAACAGCUCGCAGUCAAG,0.35 ± 0.421 log2 fold change
6,GGUCACGUCUCAAUCAACUCUCACGAGGGGGGGAAAACCCCUUUACCCUCAACUUCAACAGCUCGCAGUCAAG,0.363 ± 0.418 log2 fold change
7,GGUCACGUCUCAAUCAACUCUAACGAGGGGGGGAAAACCCCUUUACCCUCAACUUCAACAGCUCGCAGUCAAG,0.426 ± 0.419 log2 fold change
8,GGUCACGUCUCAAUCAACUCUAACGAGGGGGGGAAAACCCCUUUACCCUCUAUAUCAACAGCUCGCAGUCAAG,0.308 ± 0.434 log2 fold change
9,GGUCACGUCUCAAUCAACUCCUUCGAGGGGGGGAAAACCCCUUUACCCUCACAAUCAACAGCUCGCAGUCAAG,0.304 ± 0.425 log2 fold change
10,GGUCACGUCUCAAUCAACUCCUUCGAGGGGGGGAAAACCCCUUUACCCUCACCUUCAACAGCUCGCAGUCAAG,0.36 ± 0.426 log2 fold change
11,GGUCACGUCUCAAUCAACUCUUUCGAGGGGGGGAAAACCCCUUUACCCUCAUACUCAACAGCUCGCAGUCAAG,0.524 ± 0.429 log2 fold change
12,GGUCACGUCUCAAUCAACUCCUUCGAGGGGGGGAAAACCCCUUUACCCUCUUCAUCAACAGCUCGCAGUCAAG,0.429 ± 0.434 log2 fold change
13,GGUCACGUCUCAAUCAACUCUUCGGAGGGGGGGAAAACCCCUUUACCCUCAAUCUCAACAGCUCGCAGUCAAG,0.453 ± 0.428 log2 fold change
14,GGUCACGUCUCAAUCAACUCUUUCGAGGGGGGGAAAACCCCUUUACCCUCAUAAUCAACAGCUCGCAGUCAAG,0.336 ± 0.429 log2 fold change
15,GGUCACGUCUCAAUCAACUCCUUCGAGGGGGGGAAAACCCCUUUACCCUCUUAAUCAACAGCUCGCAGUCAAG,0.305 ± 0.422 log2 fold change
16,GGUCACGUCUCAAUCAACUCAACGGAGGGGGGGAAAACCCCUUUACCCUCAACAUCAACAGCUCGCAGUCAAG,0.308 ± 0.444 log2 fold change
17,GGUCACGUCUCAAUCAACUCAAUCGAGGGGGGGAAAACCCCUUUACCCUCACCUUCAACAGCUCGCAGUCAAG,0.499 ± 0.434 log2 fold change
18,GGUCACGUCUCAAUCAACUCAAUUUCCAGGGAAAGCCCUGGUAUACUCAACAGCUCGCAGUCAAG,0.343 ± 0.255 log2 fold change
19,GGUCACGUCUCAAUCAACUCAACUCCCAGGGAAAGCCCUGGUAUACUCAACAGCUCGCAGUCAAG,0.301 ± 0.289 log2 fold change
20,GGUCACGUCUCAAUCAACUCAACUUCCAGGGAAAACCCUGGUAUACUCAACAGCUCGCAGUCAAG,0.373 ± 0.293 log2 fold change
21,GGUCACGUCUCAAUCAACUCUACUUCCAGGGAAACCCCUGGUAUACUCAACAGCUCGCAGUCAAG,0.362 ± 0.285 log2 fold change
22,GGUCACGUCUCAAUCAACUCGCAAGAGGGGGGGAAAACCCCUUUACCCUCAAAUUCAACAGCUCGCAGUCAAG,0.308 ± 0.444 log2 fold change
23,GGUCACGUCUCAAUCAACUCUCUAGAGGGGGGGAAAACCCCUUUACCCUCACUUUCAACAGCUCGCAGUCAAG,0.308 ± 0.399 log2 fold change
24,GGUCACGUCUCAAUCAACUCACUAGAGGGGGGGAAAACCCCUUUACCCUCAAUUUCAACAGCUCGCAGUCAAG,0.352 ± 0.409 log2 fold change
25,GGUCACGUCUCAAUCAACUCGCAAGAGGGGGGGAAAACCCCUUUACCCUCAAUUUCAACAGCUCGCAGUCAAG,0.343 ± 0.444 log2 fold change

row,Sequence,binding signal
1,GGUCACGUCUCAAUCAACUCUCCAGAGGGGGGGAAAACCCCUUUACCCUCACAUUCAACAGCUCGCAGUCAAG,0.328 ± 0.444 log2 fold change
2,GGUCACGUCUCAAUCAACUCCUCGGAGGGGGGGAAAACCCCUUUACCCUCACAUUCAACAGCUCGCAGUCAAG,0.424 ± 0.434 log2 fold change
3,GGUCACGUCUCAAUCAACUCCUCGGAGGGGGGGAAAACCCCUUUACCCUCAUAUUCAACAGCUCGCAGUCAAG,0.374 ± 0.433 log2 fold change
4,GGUCACGUCUCAAUCAACUCAUCAGAGGGGGGGAAAACCCCUUUGCCCUCCACAUCAACAGCUCGCAGUCAAG,0.401 ± 0.446 log2 fold change
5,GGUCACGUCUCAAUCAACUCCACAGAGGGGGGGAAAACCCCUUUGCCCUCCAUAUCAACAGCUCGCAGUCAAG,0.437 ± 0.447 log2 fold change
6,GGUCACGUCUCAAUCAACUCAGAAGAGGGGGGGAAAACCCCUUUGCCCUCCAUAUCAACAGCUCGCAGUCAAG,0.327 ± 0.401 log2 fold change
7,GGUCACGUCUCAAUCAACUCCCCAGAGGGGGGGAAAACCCCUUUGCCCUCAAUAUCAACAGCUCGCAGUCAAG,0.552 ± 0.441 log2 fold change
8,GGUCACGUCUCAAUCAACUCCUCAGAGGGGGGGAAAACCCCUUUGCCCUCCAAAUCAACAGCUCGCAGUCAAG,0.317 ± 0.412 log2 fold change
9,GGUCACGUCUCAAUCAACUCUCCAGAGGGGGGGAAAACCCCUUUGCCCUCCACAUCAACAGCUCGCAGUCAAG,0.318 ± 0.411 log2 fold change
10,GGUCACGUCUCAAUCAACUCUAUCCCCAGGGAAAGCCCUGGCUUACUCAACAGCUCGCAGUCAAG,0.3 ± 0.283 log2 fold change
11,GGUCACGUCUCAAUCAACUCAAUCCCCAGGGAAAUCCCUGGCUUACUCAACAGCUCGCAGUCAAG,0.371 ± 0.289 log2 fold change
12,GGUCACGUCUCAAUCAACUCAUUCCCCAGGGAAAGCCCUGGCUUUUUCAACAGCUCGCAGUCAAG,0.512 ± 0.316 log2 fold change
13,GGUCACGUCUCAAUCAACUCAUCCCCCAGGGAAAGCCCUGGCUUACUCAACAGCUCGCAGUCAAG,0.352 ± 0.269 log2 fold change
14,GGUCACGUCUCAAUCAACUCAUUUCCCAGGGAAAGCCCUGGUAAUCUCAACAGCUCGCAGUCAAG,0.334 ± 0.275 log2 fold change
15,GGUCACGUCUCAAUCAACUCUAUCCCCAGGGAAACCCCUGGCUUACUCAACAGCUCGCAGUCAAG,0.376 ± 0.273 log2 fold change
16,GGUCACGUCUCAAUCAACUCAUCCCCCAGGGAAAUCCCUGGCUUACUCAACAGCUCGCAGUCAAG,0.468 ± 0.259 log2 fold change
17,GGUCACGUCUCAAUCAACUCAUCUUCCAGGGAAAGCCCUGGCUUUCUCAACAGCUCGCAGUCAAG,0.425 ± 0.292 log2 fold change
18,GGUCACGUCUCAAUCAACUCAACUCCCAGGGAAAUCCCUGGUUAUCUCAACAGCUCGCAGUCAAG,0.334 ± 0.284 log2 fold change
19,GGUCACGUCUCAAUCAACUCUUUUUCCAGGGAAAGCCCUGGCUAUGUCAACAGCUCGCAGUCAAG,0.31 ± 0.256 log2 fold change
20,GGUCACGUCUCAAUCAACUCUUCUUCCAGGGAAAGCCCUGGCUAUUUCAACAGCUCGCAGUCAAG,0.333 ± 0.251 log2 fold change
21,GGUCACGUCUCAAUCAACUCAGUUCCCAGGGAAAGCCCUGGCAUUUUCAACAGCUCGCAGUCAAG,0.449 ± 0.362 log2 fold change
22,GGUCACGUCUCAAUCAACUCAGUCCCCAGGGAAAGCCCUGGCAUAUUCAACAGCUCGCAGUCAAG,0.34 ± 0.375 log2 fold change
23,GGUCACGUCUCAAUCAACUCUUUUUCCAGGGAAAGCCCUGGCAUGUUCAACAGCUCGCAGUCAAG,0.337 ± 0.241 log2 fold change
24,GGUCACGUCUCAAUCAACUCAAUCCCCAGGGAAAUCCCUGGUUUACUCAACAGCUCGCAGUCAAG,0.393 ± 0.26 log2 fold change
25,GGUCACGUCUCAAUCAACUCUAUCUCCAGGGAAAACCCUGGCUAUUUCAACAGCUCGCAGUCAAG,0.433 ± 0.244 log2 fold change

row,Sequence,binding signal
1,GGUCACGUCUCAAUCAACUCAUCCUCCAGGGAAACCCCUGGCUAUUUCAACAGCUCGCAGUCAAG,0.363 ± 0.269 log2 fold change
2,GGUCACGUCUCAAUCAACUCUAUCUCCAGGGAAAGCCCUGGCUUACUCAACAGCUCGCAGUCAAG,0.329 ± 0.278 log2 fold change
3,GGUCACGUCUCAAUCAACUCUAUCUCCAGGGAAACCCCUGGCUAACUCAACAGCUCGCAGUCAAG,0.366 ± 0.263 log2 fold change
4,GGUCACGUCUCAAUCAACUCUAUCUCCAGGGAAAGCCCUGGUUAUCUCAACAGCUCGCAGUCAAG,0.334 ± 0.307 log2 fold change
5,GGUCACGUCUCAAUCAACUCAAUCUCCAGGGAAAGCCCUGGCUAACUCAACAGCUCGCAGUCAAG,0.405 ± 0.277 log2 fold change
6,GGUCACGUCUCAAUCAACUCAUCCUCCAGGGAAACCCCUGGCUAUCUCAACAGCUCGCAGUCAAG,0.3 ± 0.279 log2 fold change
7,GGUCACGUCUCAAUCAACUCUAUCUCCAGGGAAACCCCUGGCAAACUCAACAGCUCGCAGUCAAG,0.323 ± 0.268 log2 fold change
8,GGUCACGUCUCAAUCAACUCUAUCUCCAGGGAAAACCCUGGCUAACUCAACAGCUCGCAGUCAAG,0.369 ± 0.3 log2 fold change
9,GGUCACGUCUCAAUCAACUCAUCCUCCAGGGAAAACCCUGGCAUAUUCAACAGCUCGCAGUCAAG,0.384 ± 0.243 log2 fold change
10,GGUCACGUCUCAAUCAACUCUAUCCCCAGGGAAAACCCUGGCUAUCUCAACAGCUCGCAGUCAAG,0.336 ± 0.26 log2 fold change
11,GGUCACGUCUCAAUCAACUCAUCUCCCAGGGAAAACCCUGGCUAUCUCAACAGCUCGCAGUCAAG,0.3 ± 0.284 log2 fold change
12,GGUCACGUCUCAAUCAACUCAUUUUCCAGGGAAAUCCCUGGCAUAUUCAACAGCUCGCAGUCAAG,0.33 ± 0.202 log2 fold change
13,GGUCACGUCUCAAUCAACUCUUAAGAGGGGGGGAAAACCCCUUUGCCCUCACACUCAACAGCUCGCAGUCAAG,0.323 ± 0.393 log2 fold change
14,GGUCACGUCUCAAUCAACUCUCUAGAGGGGGGGAAAACCCCUUUGCCCUCACUAUCAACAGCUCGCAGUCAAG,0.386 ± 0.408 log2 fold change
15,GGUCACGUCUCAAUCAACUCUCUAGAGGGGGGGAAAACCCCUUUGCCCUCACACUCAACAGCUCGCAGUCAAG,0.353 ± 0.4 log2 fold change
16,GGUCACGUCUCAAUCAACUCAAAAGAGGGGGGGAAAACCCCUUUACCCUCAUAUUCAACAGCUCGCAGUCAAG,0.449 ± 0.451 log2 fold change
17,GGUCACGUCUCAAUCAACUCAAAAGAGGGGGGGAAAACCCCUUUACCCUCAUCUUCAACAGCUCGCAGUCAAG,0.535 ± 0.407 log2 fold change
18,GGUCACGUCUCAAUCAACUCCAAAGAGGGGGGGAAAACCCCUUUACCCUCAUCUUCAACAGCUCGCAGUCAAG,0.443 ± 0.434 log2 fold change
19,GGUCACGUCUCAAUCAACUCUAUUUCCAGGGAAAUCCCUGGCUAACUCAACAGCUCGCAGUCAAG,0.335 ± 0.258 log2 fold change
20,GGUCACGUCUCAAUCAACUCAUUCCCCAGGGAAAUCCCUGGCUUAUUCAACAGCUCGCAGUCAAG,0.349 ± 0.307 log2 fold change
21,GGUCACGUCUCAAUCAACUCAUCUCCCAGGGAAAUCCCUGGCUUAUUCAACAGCUCGCAGUCAAG,0.417 ± 0.302 log2 fold change
22,GGUCACGUCUCAAUCAACUCUAUUUCCAGGGAAAUCCCUGGCUUAUUCAACAGCUCGCAGUCAAG,0.488 ± 0.245 log2 fold change
23,GGUCACGUCUCAAUCAACUCAAUCCCCAGGGAAAUCCCUGGCAUUCUCAACAGCUCGCAGUCAAG,0.318 ± 0.264 log2 fold change
